Results: PubChem BioAssay (NCATS)
Results filed as inconclusive are left out. Unmarked numbers belong to inactive results. Calls follow the shape of the dose curve; as a rule, active = well fitted cell-killing curve with a large enough effect; inconclusive = small, poorly fitted or top-dose-only effect, or effect the other way; inactive = flat fitted curve, though single readings scatter. Where a SMILES comes first, the peptide text is derived from it.

tested on: C33A; assay: Primary qHTS to identify gynecologic anti-cancer compounds using libraries of approved drugs and bioactive compounds (AID 1345084); conditions: Gynecologic cancer cell panel viability, ATPlite luminescence, 48 h; series mostly up to 57.5 µM; activity change, negative = cytotoxicity: at the top concentration; also: nearly all actives have a fitted effect of over 55% in size
How it was run: (§1)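 Cells, 1,000 per well, plated 16 h, then exposed 48 h at 37 C to compounds. Viability by ATPlite luminescence after 15 min at room temperature.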
% is scaled to controls: 0 for no effect and ±100 for the full control effect.

Row | Structure (SMILES) | activity change, negative = cytotoxicity
1 | CCC(C)/C=C(C)/C=C/C1=CC2=C(Cl)C(=O)C(C)(OC(C)=O)C(=O)C2=CN1C(CC(=O)O)C(=O)O (stereo not drawn) | 0.92% [at 25.3 µM]
2 | CC(C)[C@](O)(c1ccc2cc(OC(F)F)c(OC(F)F)cc2c1)c1cn[nH]n1 | 12.4%
3 | COc1cc(C(=O)OC[C@H]2O[C@@H](OC(C)(C)C(=O)O)[C@H](O)[C@@H](O)[C@@H]2O)cc(OC)c1O | 0.882% [at 25.3 µM]
4 | COc1cc(C(C)=O)ccc1O[C@@H]1O[C@H](CO)[C@@H](O)[C@H](O)[C@H]1O | -12.7% [at 38.5 µM]
5 | CC1(C)C(=O)CCC2(C)C1C(O)C=C1COC(=O)C12O (stereo not drawn) | 3.9%
6 | COc1cc(/C=C/c2ccccc2)c(C(=O)O)c(O)c1CC=C(C)C | -1.12% [at 38.5 µM]
7 | CCC(C)C(C(=O)O)N1Cc2c(OCC=C(C)C)c(C)c(OC)c(C(=O)O)c2C1=O (stereo not drawn) | 4.29% [at 25.3 µM]
8 | COC(=O)C1=CO[C@@H](O[C@@H]2O[C@H](CO)[C@@H](O)[C@H](O)[C@H]2O)[C@@H]2[C@@H](CO)[C@@H](O)C(O)[C@H]12 (stereo partly drawn) | 14.7% [at 25.3 µM]
9 | CC(C)C[C@H](NC(=O)[C@@H]1O[C@H]1C(=O)O)C(=O)NCCCCN=C(N)N | -2.81%
10 | C[C@@H]1O[C@@H](OC[C@H]2O[C@@H](OCc3ccccc3)[C@H](O)[C@@H](O)[C@@H]2O)[C@H](O)[C@H](O)[C@H]1O | 0.111% [at 25.3 µM]
11 | CNC(=O)c1ccc2c(c1)CCO[C@H]2CCN1CCN(c2ccc(C(N)=O)cc2)CC1 | -8.4%
12 | COC(=O)C1=COC(OC2OC(CO)C(O)C(O)C2O)C2C(COC(=O)/C=C/c3ccc(O)c(O)c3)C(O)C(O)C12 (stereo not drawn) | 2.78% [at 25.3 µM]
13 | CC(C)C1NC(=O)CNC(=O)C2CCCN2C(=O)C(Cc2c[nH]c3ccccc23)NC(=O)CNC(=O)C(Cc2ccc(O)cc2)NC(=O)CNC1=O (stereo not drawn) (cyclo(GVGYGWP); configuration not given here) | 12% [at 25.3 µM]
14 | CC(C)c1ccc2c(c1)C(=O)CC1C(C)(C(=O)O)CCCC21C (stereo not drawn) | 24.6% [at 38.5 µM]
15 | C=C1CCC2(C(=O)OC3OC(CO)C(O)C(O)C3O)CCC3(C)C(=CCC4C5(C)CCC(OC6OC(CO)C(OC7OC(C)C(O)C(O)C7O)C(OC7OCC(O)C(O)C7O)C6O)C(C)(C)C5CCC43C)C2C1 (stereo not drawn) | 5.83% [at 11.6 µM]
16 | C=C1CC2C(C)(CCC(=O)O)C(C(C)(C)O)CCC2(C)C2(C(=O)OC)C(=O)C(C)(O)C(=O)C12C (stereo not drawn) | 4.15% [at 25.3 µM]
17 | COc1ccc(-n2c(SCC#N)nc3sc4c(c3c2=O)CCCC4)cc1 | 12.7%

tested on: CAOV3; assay: as above; conditions: Gynecologic cancer cell panel viability, ATPlite luminescence, 48 h; series mostly up to 57.5 µM; activity change, negative = cytotoxicity: at the top concentration
How it was run: as §1

Row | Structure (SMILES) | activity change, negative = cytotoxicity
18 | OCC1OC(Oc2cc(O)cc(/C=C/c3ccc(OC4OC(CO)C(O)C(O)C4O)cc3O)c2)C(O)C(O)C1O (stereo not drawn) | 14% [at 25.3 µM]
19 | C[C@@H]1O[C@@H](O[C@H]2[C@H](O[C@H]3[C@H](O[C@H]4CC[C@@]5(C)C(CC[C@]6(C)C5CC=C5[C@@H]7CC(C)(C)CC(=O)[C@]7(C)CC[C@]56C)[C@@]4(C)CO)O[C@H](C(=O)O)[C@@H](O)[C@@H]3O)O[C@H](CO)[C@H](O)[C@@H]2O)[C@H](O)[C@H](O)[C@H]1O (stereo partly drawn) | 7.98% [at 11.6 µM]
20 | CC(O)C/C=C/C=C/C(=O)OC1C=C2COC(=O)C2(O)C2(C)CCCC(C)(C)C12 (stereo not drawn) | 14.7% [at 38.5 µM]
21 | C[C@@H]1O[C@@H](O[C@H]2[C@H](O)[C@@H](O[C@@H]3O[C@H](CO)[C@H](O)[C@H](O)[C@H]3O)[C@H](O[C@H]3CC[C@@]4(C)C(CC[C@]5(C)C4CC=C4[C@@H]6CC(C)(C)CC[C@]6(C(=O)O[C@@H]6O[C@H](CO)[C@@H](O)[C@H](O)[C@H]6O)CC[C@]45C)C3(C)C)O[C@@H]2C(=O)O)[C@H](O)[C@H](O)[C@H]1O (stereo partly drawn) | -1.94% [at 11.6 µM]
22 | COc1ccnc(CCc2nc3ncccc3[nH]2)c1 | 8.05%
23 | CC(=O)O[C@@H]1[C@H](O[C@@H]2OC[C@](O)(CO)[C@H]2O)[C@@H](O[C@@H]2O[C@@H](C)[C@H](O)[C@@H](O[C@@H]3O[C@H](CO)[C@@H](O)[C@H](O)[C@H]3O)[C@H]2O)[C@H](OC(=O)[C@]23CCC(C)(C)C[C@H]2C2=CCC4[C@@]5(C)C[C@H](O)[C@H](O[C@@H]6O[C@H](C(=O)O)[C@@H](O)[C@H](O)[C@H]6O)[C@@](C)(C(=O)O)C5CC[C@@]4(C)[C@]2(C)CC3)O[C@@H]1C (stereo partly drawn) | 22.8% [at 6.55 µM]
24 | CC(C)CC(=O)O[C@@H]1O[C@H](CO)[C@@H](O[C@H]2O[C@H](C)[C@@H](N[C@H]3C=C(CO)[C@@H](O[C@H]4O[C@H](CO)[C@@H](O[C@H]5O[C@H](CO)[C@@H](O[C@H]6O[C@H](CO)[C@@H](O)[C@H](O)[C@H]6O)[C@H](O)[C@H]5O)[C@H](O)[C@H]4O)[C@H](O)[C@H]3O)[C@H](O)[C@H]2O)[C@H](O)[C@H]1O | 1.97% [at 11.6 µM]
25 | NC[C@H]1CCC[C@@H](CNC(=O)[C@@H](Cc2c[nH]c3ccccc23)NC(=O)N2CCC3(C=Cc4ccccc43)CC2)C1 | 1.02% [at 38.5 µM]
26 | CC1CCC2(C)CCC3(C)C(=CCC4C5(C)CCC(O)C(C)(C(=O)O)C5CCC43C)C2C1C (stereo not drawn) | -1.66% [at 25.3 µM]
27 | C[C@@H]1O[C@@H](O[C@H]2[C@@H]3C=CO[C@@H](O[C@@H]4O[C@H](CO)[C@@H](O)[C@H](O)[C@H]4O)[C@@H]3[C@@]3(CO)O[C@@H]23)[C@H](O)[C@H](O)[C@H]1OC(=O)/C=C/c1ccc(O)cc1 | -5.69% [at 25.3 µM]
28 | CC(CC12CCCN1C(=O)C1CCCN1C2=O)OC(N)=O (stereo not drawn) | 8.42% [at 38.5 µM]
